# Unmarked numbers belong to inactive results. Records with an inconclusive call do not appear. A call without a number means that no potency is given here. Activity calls are given as the source filed them. Unless noted, calls come from the whole dose curve; as a rule, active = well fitted curve in the direction sought with a large enough effect in the repeat runs; inconclusive = weak or mixed curves; inactive = no such curve, though single readings can be large; an effect the other way counts as inactive or inconclusive.
# Legend:
# [1] = qHTS assay for small molecules that induce genotoxicity in human embryonic kidney cells expressing luciferase-tagged ATAD5 (AID 651632); note: nearly all actives have a fitted effect of over 15% in size
# Outline: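 Reporter cells (HEK293T) express luciferase-tagged ATAD5, a protein that accumulates after DNA damage. Treat 16 hr at 37C/5% CO2, add Amplite, wait 30 min at RT, and read luminescence.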
# [2] = qHTS assay for small molecule agonists of the p53 signaling pathway - cell viability (AID 651633; calls by dose curve;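 note: p53RE-bla HCT reporter cells with a stable beta-lactamase p53 reporter; series mostly up to about 83 µM; nearly all actives have a fitted effect of over 30% in size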)
# Outline: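 p53RE-bla cells were treated with compound for 16 hours at 37 C. Cytotoxicity was then measured as CellTiter-Glo luminescence after 30 min at room temperature.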
# [3] = qHTS assay for small molecules that induce genotoxicity in human embryonic kidney cells expressing luciferase-tagged ATAD5 - cell viability (AID 651634; calls by dose curve; note: nearly all actives have a fitted effect of over 25% in size)
# Outline: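 Seeding of 2,000 HEK293T ATAD5-luciferase cells per well preceded pin-tool compound transfer. Plates sat 15.5 hr at 37C under 5% CO2, then fluorescence was read after 30 min with CellTiter-Fluor.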
# [4] = qHTS assay for small molecule disruptors of the mitochondrial membrane potential - cell viability (AID 720634; calls by dose curve;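 note: human HepG2 liver cancer cells; series mostly up to about 83 µM; nearly all actives have a fitted effect of over 20% in size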)
# Outline: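 Measuring cytotoxicity alongside mitochondrial potential, the screen quantified ATP by luminescence in HepG2 cells after 1 hr compound incubation and a 30 min room-temperature CellTiter-Glo step.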
# [5] = qHTS assay to test for compound auto fluorescence at 535 nm (green) in HepG2 cells (AID 720675)
# [6] = qHTS assay to test for compound auto fluorescence at 460 nm (blue) in HEK293 cells (AID 720678)
# Outline: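 Triamterene serves as the blue fluorophore standard. Compound signal at 405/460 nm is read in HEK293 wells (2,000 cells, 10% dialyzed FBS) after overnight treatment at 37C.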
# [7] = qHTS assay to test for compound auto fluorescence at 590 nm (red) in HEK293 cells (AID 720679)
# Outline: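 We plated HEK293 cells in 10% dialyzed FBS medium, let them adhere for 4-5 hr, then added 23 nL compound. Overnight at 37C and 5% CO2 preceded fluorescence measurement at 540/590nm.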
# [8] = qHTS assay to test for compound auto fluorescence at 460 nm (blue) in HEK293 cell free culture (AID 720681)
# Outline: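 Compounds were added to cell-free DMEM with 10% FBS and fluorescence read directly. The blue channel used 405 nm excitation and 460 nm emission, with triamterene as the reference fluorophore.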
# [9] = qHTS assay to test for compound auto fluorescence at 535 nm (green) in HEK293 cell free culture (AID 720682)
# Outline: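 No cells present: wells hold DMEM supplemented with 10% FBS, into which compound or vehicle is pinned. Green emission is then recorded (485 nm excitation, 535 nm emission) and scaled to fluorescein.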
# [10] = qHTS assay to test for compound auto fluorescence at 590 nm (red) in HEK293 cell free culture (AID 720683)
# Outline: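 Cell-free wells of DMEM with 10% FBS received compound, and intrinsic fluorescence was read at excitation/emission 540/590 nm. Values expressed as equivalence to Rose Bengal sodium.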
# [11] = qHTS assay to test for compound auto fluorescence at 460 nm (blue) in HepG2 cell free culture (AID 720685)
# Outline: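 Compound (23 nL) or DMSO pinned into cell-free MEM with 10% FBS; blue fluorescence read at 405/460 nm excitation/emission, expressed as auto-fluorescence equivalency to triamterene.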
# [12] = qHTS assay to test for compound auto fluorescence at 535 nm (green) in HepG2 cell free culture (AID 720686)
# [13] = qHTS assay to test for compound auto fluorescence at 460 nm (blue) in HepG2 cells (AID 720687)
# Outline: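 HepG2 cells in MEM with 10% FBS, attached overnight at 37 C, were exposed to compound or DMSO for 1 hr at 37 C, 5% CO2. Blue fluorescence was read at 405/460 nm, with triamterene as reference fluorophore.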
# [14] = biological target: Glucocorticoid receptor (Homo sapiens) (UniProt P04150); assay: qHTS assay to identify small molecule agonists of the glucocorticoid receptor (GR) signaling pathway (AID 720691; active = well fitted activation curve with a large enough effect in the signal ratio in the repeat runs, not every such curve was filed as active; the % refers to the signal ratio)
# Outline: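 Reporter read-out: fluorescence intensity following 2 h room-temperature LiveBLAzer B/G FRET substrate loading. Prior step: GR-bla HeLa cells held 4 h, then treated 18 h at 37 C.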
# [15] = biological target: Glucocorticoid receptor (Homo sapiens) (UniProt P04150); assay: qHTS assay to identify small molecule antagonists of the glucocorticoid receptor (GR) signaling pathway (AID 720692; active = well fitted inhibition curve with a large enough effect in the signal ratio in the repeat runs, not every such curve was filed as active; the % refers to the signal ratio; note: potency is the fitted concentration of half-maximal effect)
# Outline: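 Dexamethasone (5 nM final) stimulated a stably integrated GRE-beta-lactamase reporter in HeLa cells during 18 h co-incubation with compounds; signal was quantified as fluorescence intensity of B/G FRET substrate after 2 h.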
# [16] = qHTS assay to test for compound auto fluorescence at 590 nm (red) in HepG2 cells (AID 720674)
# Outline: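 Seeding: 2,000 HepG2 cells/well, MEM/10% FBS, overnight 37 C. Dosing: compound vs DMSO. Incubation: 1 hr, 37 C, 5% CO2. Read: fluorescence 540 ex/590 em, Rose Bengal sodium as red reference.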
# [17] = qHTS assay to test for compound auto fluorescence at 535 nm (green) in HEK293 cells (AID 720680)
# [18] = qHTS assay to test for compound auto fluorescence at 590 nm (red) in HepG2 cell free culture (AID 720684)
# Outline: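 Compounds are added to culture medium (MEM, 10% FBS) lacking cells, then fluorescence is read at excitation 540 nm, emission 590 nm, with Rose Bengal sodium as the equivalency standard.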
# [19] = qHTS assay for small molecule disruptors of the mitochondrial membrane potential (AID 720635)
# Outline: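 HepG2 cells exposed to compound 1 hr at 37C, then Mito-MPS dye 30 min. Ratio read of aggregate (540/590 nm) versus monomer (490/535 nm) fluorescence.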
# Chain of Glucocorticoid receptor (Homo sapiens) (P04150 whole entry, looked up): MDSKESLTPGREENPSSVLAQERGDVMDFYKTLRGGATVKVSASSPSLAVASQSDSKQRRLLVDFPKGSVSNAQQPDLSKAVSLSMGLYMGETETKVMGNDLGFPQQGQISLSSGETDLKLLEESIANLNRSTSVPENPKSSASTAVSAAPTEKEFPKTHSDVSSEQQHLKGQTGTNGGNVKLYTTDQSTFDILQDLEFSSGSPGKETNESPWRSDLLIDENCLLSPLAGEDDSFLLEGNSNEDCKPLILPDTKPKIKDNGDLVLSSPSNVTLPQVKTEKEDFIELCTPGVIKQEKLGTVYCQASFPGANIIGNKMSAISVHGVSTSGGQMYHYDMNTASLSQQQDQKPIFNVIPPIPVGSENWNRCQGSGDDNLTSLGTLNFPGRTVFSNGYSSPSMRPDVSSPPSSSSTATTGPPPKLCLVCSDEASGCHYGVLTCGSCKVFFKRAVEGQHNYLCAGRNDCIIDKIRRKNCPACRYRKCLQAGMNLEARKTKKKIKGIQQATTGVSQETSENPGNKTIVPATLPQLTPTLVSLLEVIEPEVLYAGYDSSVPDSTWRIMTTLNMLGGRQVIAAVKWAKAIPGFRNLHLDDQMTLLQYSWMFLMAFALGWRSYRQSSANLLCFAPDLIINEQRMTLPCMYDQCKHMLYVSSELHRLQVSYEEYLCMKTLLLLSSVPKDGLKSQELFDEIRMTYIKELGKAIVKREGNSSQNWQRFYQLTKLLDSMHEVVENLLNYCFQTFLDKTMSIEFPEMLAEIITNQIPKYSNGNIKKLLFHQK
smiles,measurement,setting,value
C[C@@]12CCC[C@H]1[C@@H]1CC[C@H]3C[C@@H](O)CC[C@]3(C)[C@H]1CC2,Potency,[1],inactive
same,Potency,[2],inactive
same,Potency,[3],inactive
same,Potency,[4],inactive
same,outcome,[5],inactive
same,Potency,[6],inactive
same,outcome,[7],inactive
same,Potency,[8],inactive
same,outcome,[9],inactive
same,outcome,[10],inactive
same,Potency,[11],inactive
same,outcome,[12],inactive
same,Potency,[13],inactive
same,Potency,[14],inactive
same,Potency,[15],inactive
C[C@@H](CN(C)C)CN1c2ccccc2Sc2ccccc21,Potency,[1],inactive
same,Potency,[2],inactive
same,Potency,[4],inactive
same,"fluorescence, relative to Rose Bengal",[16],0.322% [at 18.6 µM]
same,"fluorescence, % of fluorescein control",[5],0.0297% [at 18.6 µM]
same,"fluorescence, % of triamterene",[6],-0.151% [at 18.6 µM]
same,"fluorescence, % of fluorescent control",[7],-0.0905% [at 18.6 µM]
same,"fluorescence, % of fluorescein",[17],-0.0143% [at 18.6 µM]
same,"fluorescence, % of fluorescent control",[8],0.0136% [at 18.6 µM]
same,activity change,[9],-0.0963% [at 18.6 µM]
same,"fluorescence, % of fluorescent control",[10],0.012% [at 18.6 µM]
same,"fluorescence, % of Rose Bengal",[18],-0.209% [at 18.6 µM]
same,"fluorescence, % of fluorescent control",[11],0.0401% [at 18.6 µM]
same,"fluorescence, % of fluorescein control",[12],-0.0052% [at 18.6 µM]
same,Potency,[14],inactive
C/C=C\C/C=C/CCCCCCCCOC(C)=O,Potency,[1],inactive
same,Potency,[3],inactive
same,Potency,[4],inactive
same,Potency,[19],inactive
same,outcome,[16],inactive
same,outcome,[5],inactive
same,Potency,[6],inactive
same,outcome,[7],inactive
same,Potency,[8],inactive
same,outcome,[9],inactive
same,outcome,[10],inactive
same,outcome,[18],inactive
same,Potency,[11],inactive
same,outcome,[12],inactive
COc1ncnc(NS(=O)(=O)c2ccc(N)cc2)c1OC,Potency,[1],inactive
same,Potency,[2],inactive
same,Potency,[3],inactive
same,outcome,[16],inactive
same,outcome,[5],inactive
same,outcome,[7],inactive
same,Potency,[8],inactive
same,outcome,[9],inactive
same,outcome,[10],inactive
same,Potency,[11],inactive
same,outcome,[12],inactive
same,Potency,[13],inactive
C=C/C(C)=C/C/C=C(\C)CCC=C(C)C,Potency,[1],inactive
same,Potency,[2],inactive
same,Potency,[3],inactive
same,Potency,[4],inactive
same,outcome,[16],inactive
same,outcome,[5],inactive
same,outcome,[7],inactive
same,Potency,[8],inactive
same,outcome,[9],inactive
same,outcome,[10],inactive
same,outcome,[18],inactive
same,Potency,[11],inactive
same,outcome,[12],inactive
same,Potency,[13],inactive
same,Potency,[14],inactive
same,Potency,[15],38.9 µM (active)

# Source: PubChem BioAssay (Tox21)
